Among all 39,000 compounds or so, about 3,300 (8.5%) were called active. The list comes from a sample in which actives are over-represented; it also holds similar structures and randomly drawn compounds.

In the antibiotic and cytotoxicity screens of Wong et al. (2023) one finds cytotoxicity call data, which are given here for 52 molecules.

The subject of the assay is HepG2. The assay can be described thus: cytotoxicity call (relative viability < 0.9). Conditions: 10 µM.
Take `CC(C)NC(=O)[C@H]1CCS(=O)(=O)[C@H]2CNC[C@@H]12`: the cytotoxicity call is “inactive”. On to `COC(=O)C1CC(OC(C)=O)C(=O)C2C1(C)CCC1C(=O)OC(c3ccoc3)CC12C` (configuration not stated), for which the cytotoxicity call is “inactive”. The same measure for `O=[N+]([O-])O[C@@H]1CO[C@H]2[C@@H]1OC[C@@H]2O`: “inactive”; for `C[C@@H]1CN([C@@H](C)CO)C(=O)CCCn2cc(nn2)CO[C@H]1CN(C)C(=O)Oc1ccc2ccccc2c1`: “inactive”. Turning to `Cl.NCCc1ccccc1`, the cytotoxicity call was “inactive”.

Take `[N-]=[N+]=NCc1ccccc1C[C@]1(C(=O)NCCN2CCOCC2)N=C(c2ccc(OCCCO)cc2)O[C@H]1c1ccccc1N=[N+]=[N-]`: the cytotoxicity call is “active”.

In the case of `C#CC1(O)C=CC2C3CCC4=CC(=O)CCC4C3CCC21CC` (configuration not stated), the cytotoxicity call was “inactive”. For the molecule `C=C(C)C1Cc2c(ccc3c2OC2COc4cc(OC)c(OC)cc4C2C3=O)O1` (configuration not stated), the cytotoxicity call was “active”.

As for `C[C@H](CO)N1C[C@H](C)[C@H](CN(C)C(=O)Oc2ccc3ccccc3c2)OCc2cnnn2CCCC1=O`, the cytotoxicity call is “inactive”. On to `CC(C)C[C@H](NC(=O)[C@H](CO)NC(=O)CNC(=O)[C@H](CC(C)C)NC(=O)[C@H](CCC(=O)O)NC(=O)[C@H](Cc1ccc(O)cc1)NC(=O)[C@H](CO)NC(=O)[C@H](CC(N)=O)NC(=O)[C@H](Cc1ccccc1)NC(=O)[C@H](CO)NC(=O)[C@@H](N)CSSC[C@H](N)C(=O)N[C@@H](Cc1ccc(O)cc1)C(=O)NCC(=O)N[C@@H](CCCNC(=N)N)C(=O)N[C@@H](CCCCN)C(=O)N[C@@H](CCCCN)C(=O)N[C@@H](CCCNC(=N)N)C(=O)N[C@@H](CCCNC(=N)N)C(=O)N[C@@H](CCC(N)=O)C(=O)N[C@@H](CCCNC(=N)N)C(=O)N[C@@H](CCCNC(=N)N)C(=O)N[C@@H](CCCNC(=N)N)C(=O)O)C(=O)O`, for which the cytotoxicity call was “inactive”. On to `O=C1NC(=O)C(=C[C@@H]2CC=CCC2)C(=O)N1`, for which the cytotoxicity call was “inactive”. Consider `C1CCNCC1`, for which the cytotoxicity call is “inactive”. For the molecule `O=C(O)CCl`, the cytotoxicity call was “inactive”.

Turning to `CN(C)C(=O)C(CCN1CCC(O)(c2ccc(Cl)cc2)CC1)(c1ccccc1)c1ccccc1.Cl`, the cytotoxicity call was “active”. Take `O=C(O)C=CC(=O)O.c1ccc2nc(N3CCNCC3)ccc2c1`: the cytotoxicity call is “active”. Then `CC(=O)N1CCCC[C@]12CCNC2`, with “inactive”. On to `Nc1ccccc1N1CCNCC1`, for which the cytotoxicity call is “inactive”. As to `CCCCC(=O)N1C[C@@H]2CCNC[C@@H]21`, the cytotoxicity call is “inactive”. Consider `Oc1ccccc1-c1ccccc1O`, for which the cytotoxicity call was “inactive”. Turning to `N/N=C(/N)NO`, the cytotoxicity call was “inactive”. With `CC(C)c1ccc2c(c1)[C@H](O)[C@H](N)CCO2`, the cytotoxicity call was “inactive”. For `Cc1nc(-c2ccc(-c3ccc(C(=O)N4CCc5cc6c(cc54)C4(CCN(C)CC4)CO6)cc3)c(C)c2)no1`, the cytotoxicity call is “active”. Turning to `Cl.NCCc1cc(O)c(O)cc1O`, the cytotoxicity call is “inactive”.

`O=C(NCc1ccccc1)[C@H]1C[C@H]2CNC[C@H]1O2`: the cytotoxicity call was “inactive”.

Turning to `Cc1cc([C@@H](C#N)c2ccc(Cl)cc2)c(Cl)cc1NC(=O)c1cc(I)cc(I)c1O`, the cytotoxicity call is “inactive”. The same measure for `Cc1cccc(Cc2c[nH]cn2)c1C.Cl`: “inactive”; for `COC(=O)[C@H]1CNCCN1c1ccccc1`: “inactive”. As to `N#Cc1cccnc1`, the cytotoxicity call was “inactive”. In the case of `Cc1[nH]c2ccc(O)cc2c1CCN`, the cytotoxicity call is “inactive”. Consider `NCCc1nc2ccccc2[nH]1`, for which the cytotoxicity call is “inactive”.

With `C[C@@H]1CN([C@@H](C)CO)C(=O)CCCn2cc(nn2)CO[C@H]1CN(C)C(=O)Oc1cccc2ccccc12`, the cytotoxicity call was “inactive”. Regarding `CC=C(C)C(=O)OC1CCC2(C)C3CCC4C5(O)CC(O)C6(O)C(CN7CC(C)CCC7C6(C)O)C5(O)CC42OC13O.Cl` (configuration not stated), the cytotoxicity call was “inactive”.

Take `COC(=O)[C@]1(Cc2ccccc2N=[N+]=[N-])N=C(c2ccc(OCCCO)cc2)O[C@@H]1c1ccccc1CN=[N+]=[N-]`: the cytotoxicity call is “inactive”. On to `CN1CCN(c2nc(=O)c3c([nH]2)CCCC3)CC1`, for which the cytotoxicity call was “inactive”. For the molecule `CCC(C(=O)[O-])C1CCC(C)C(C(C)C(O)C(C)C(=O)C(CC)C2OC3(C=CC(O)C4(CCC(C)(C5CCC(O)(CC)C(C)O5)O4)O3)C(C)CC2C)O1.[Na+]` (configuration not stated), the cytotoxicity call is “active”.

Turning to `CC12CCC3C(CC=C4CC(O)CCC43C)C1CCC2=O` (configuration not stated), the cytotoxicity call is “inactive”. For `CCC(=O)CCCCC[C@@H]1NC(=O)[C@H]2CCCCN2C(=O)[C@H]([C@H](C)CC)NC(=O)[C@H](Cc2cn(OC)c3ccccc23)NC1=O`, the cytotoxicity call is “active”. For `O=C1CC2(CCNCC2)CN1`, the cytotoxicity call is “inactive”. For the molecule `COC(=O)[C@H]1[C@H]2CO[C@@H]1CN2`, the cytotoxicity call was “inactive”. For `CCN(CC)S(=O)(=O)c1ccc(Cn2nc(C(=O)Nc3ccc(N4CCCCC4)cc3)c3ccccc32)cc1`, the cytotoxicity call was “inactive”. Regarding `C[C@H]1CN([C@@H](C)CO)C(=O)CCCn2cc(nn2)CO[C@H]1CN(C)C(=O)Oc1cccc2ccccc12`, the cytotoxicity call is “inactive”. The same measure for `O=[N+]([O-])c1cc(O)c(O)c([N+](=O)[O-])c1`: “inactive”. For `C=CCc1ccc2c(c1)OCO2`, the cytotoxicity call is “active”.

On to `CCC(=O)CCCCC[C@@H]1NC(=O)[C@H]2CCCCN2C(=O)[C@H]([C@@H](C)CC)NC(=O)[C@H](Cc2cn(OC)c3ccccc23)NC1=O`, for which the cytotoxicity call was “active”. As to `CCOC(=O)[C@H]1[C@@H](C=C(C)C)C1(C)C`, the cytotoxicity call is “inactive”. Take `CC(C)(C)CC(=O)N1C[C@H]2C[C@@H]1CN2`: the cytotoxicity call is “inactive”. As to `NCCc1ccc(S(=O)(=O)F)cc1`, the cytotoxicity call is “inactive”.

On to `COc1cc2c3cc1Oc1c(OC)c(OC)cc4c1C(Cc1cccc(c1)Oc1ccc(c(O)c1)CC3N(C)CC2)N(C)CC4.Cl.Cl` (configuration not stated), for which the cytotoxicity call is “active”. Consider `C[C@@H]1O[C@@H](OC(=O)Cc2ccccc2)[C@H](O)[C@H](O)[C@H]1O`, for which the cytotoxicity call was “inactive”.

As to `CNC(=O)Oc1ccc2c(c1)C1(C)CCN(C)C1N2C` (configuration not stated), the cytotoxicity call is “active”. The same measure for `COS(C)(=O)=O`: “inactive”; for `NC1=NC(=O)C2(CCNCC2)N1`: “inactive”.
